Measured values reported in PubChem BioAssay (Tox21).
“And” between values parts separate entries of the source, which are not always exact repeats. Identical values can stand only once. Records with an inconclusive call do not appear. A call without a number means that no potency is given here. The source made the active and inactive calls. Unless noted, calls follow the shape of the dose curve; as a rule, active = well fitted curve in the direction sought with a large enough effect in the repeat runs; inconclusive = weak or mixed curves; inactive = no such curve, though single readings can be large; an effect the other way counts as inactive or inconclusive.

test system: not listed separately; experiment: qHTS assay to identify small molecule antagonists of the retinoid-related orphan receptor gamma (ROR-gamma) signaling pathway - cell viability counter screen (AID 1159520); details: Tet-on RORgamma CHO cells viability, ATP luminescence, 16 h; series mostly up to 92.4 µM; also: nearly all actives have a fitted effect of over 50% in size
Summary of the method: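 Tet-on ROR gamma CHO cells were given compounds for 2 hr, then doxycycline hyclate at 1 uM final, and incubated 16 hr at 37 C. Viability was measured as ATP content by CellTiter-Glo luminescence.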

SMILES	outcome
C=CC[N+](C)(C)CC=C	inactive
CC1(C)NC(=O)NC1=O	inactive
CN(C)c1ccc(O)c2c1C[C@H]1C[C@H]3[C@H](N(C)C)C(=O)C(C(N)=O)=C(O)[C@@]3(O)C(=O)C1=C2O	inactive
O=C(O)/C=C/C(=O)O	inactive
C=C(C)CNCC	inactive
C=C(C)[C@H]1CC=C(C)C(=O)C1	inactive
O=[N+]([O-])c1ccc2nc[nH]c2c1	inactive
O=C(O)c1cc2ccccc2cc1O	inactive
C[C@]12CCC(=O)C=C1CC[C@@H]1[C@@H]2[C@@H](O)C[C@@]2(C)[C@H]1CC[C@]2(O)C(=O)CO	inactive
CCNc1cccc(C)c1	inactive
CC(CCl)OP(=O)(OC(C)CCl)OC(C)CCl (stereo unspecified)	inactive
O=C(O)c1ccc(S(=O)(=O)N(Cl)Cl)cc1	inactive
O=C(O)CCCCCCCCC(=O)O	inactive
CC(C)(C)c1cc(Cc2cc(C(C)(C)C)c(O)c(C(C)(C)C)c2)cc(C(C)(C)C)c1O	inactive
CCCCCCCO	inactive
C[C@]12CC[C@@H]3c4ccc(O)cc4CC[C@H]3[C@@H]1C[C@@H](O)[C@@H]2O	inactive
CCNC(=S)NCC	inactive
OCc1ccccc1	inactive
COc1ccc(CCC(C)=O)cc1	inactive

SMILES	outcome
Clc1ccccn1	inactive
C[Si]1(C)O[Si](C)(C)O[Si](C)(C)O[Si](C)(C)O1	inactive
C=C(C)C(=O)OCC(C)C	inactive
O=C(OCC1CCC2OC2C1)C1CCC2OC2C1 (stereo unspecified)	inactive
CNC(=S)N(C)C	inactive
Brc1ccc(Br)c(Br)c1	inactive
COc1ccccc1OCC(O)CO (stereo unspecified)	inactive
NC(=S)NNC(N)=S	inactive
CC(=O)OCCOC(C)=O	inactive
c1ccc2c(c1)Cc1ccccc1-2	inactive
CCO[Si](CCC#N)(OCC)OCC	inactive
CC(C)OC(=O)COc1ccc(Cl)cc1Cl	inactive
C=CC(=O)OCCC(=O)O	inactive
CNC(=O)Oc1ccc2c(c1)[C@]1(C)CCN(C)[C@@H]1N2C	inactive
CCCCCCCCCCCC(=O)OC	inactive
CC(=O)OC1CC(C)OC(C)O1 (stereo unspecified)	inactive
CCOCC(=O)O	inactive
C=CCCCCCCCCC(=O)O	inactive

target: Nuclear receptor ROR-gamma (Homo sapiens) (UniProt P51449); experiment: qHTS assay to identify small molecule antagonists of the retinoid-related orphan receptor gamma (ROR-gamma) signaling pathway (AID 1159521; also: nearly all actives have a fitted effect of over 50% in size; also: potency is read from the fitted curve at half-maximal effect); details: Tet-on RORgamma CHO cells, RORE-luciferase, 16 h; series mostly up to 92.4 µM
Summary of the method: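 RORγ antagonism is scored from reduced reporter luminescence in Tet-on CHO cells. Induction used 1 uM final doxycycline hyclate for 16 h at 37 C, following a 2 h compound exposure.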

SMILES	Potency
C=CC[N+](C)(C)CC=C	inactive
CC1(C)NC(=O)NC1=O	inactive
CN(C)c1ccc(O)c2c1C[C@H]1C[C@H]3[C@H](N(C)C)C(=O)C(C(N)=O)=C(O)[C@@]3(O)C(=O)C1=C2O	21.7 µM (active) and 26.6 µM (active)
O=C(O)/C=C/C(=O)O	inactive
C=C(C)CNCC	inactive
C=C(C)[C@H]1CC=C(C)C(=O)C1	inactive
O=[N+]([O-])c1ccc2nc[nH]c2c1	inactive
O=C(O)c1cc2ccccc2cc1O	inactive
C[C@]12CCC(=O)C=C1CC[C@@H]1[C@@H]2[C@@H](O)C[C@@]2(C)[C@H]1CC[C@]2(O)C(=O)CO	inactive
CCNc1cccc(C)c1	inactive
CC(CCl)OP(=O)(OC(C)CCl)OC(C)CCl (stereo unspecified)	inactive
O=C(O)c1ccc(S(=O)(=O)N(Cl)Cl)cc1	inactive
O=C(O)CCCCCCCCC(=O)O	inactive
CC(C)(C)c1cc(Cc2cc(C(C)(C)C)c(O)c(C(C)(C)C)c2)cc(C(C)(C)C)c1O	inactive
CCCCCCCO	inactive
C[C@]12CC[C@@H]3c4ccc(O)cc4CC[C@H]3[C@@H]1C[C@@H](O)[C@@H]2O	inactive
CCNC(=S)NCC	inactive
OCc1ccccc1	inactive
COc1ccc(CCC(C)=O)cc1	inactive

SMILES	Potency
Clc1ccccn1	inactive
C[Si]1(C)O[Si](C)(C)O[Si](C)(C)O[Si](C)(C)O1	inactive
C=C(C)C(=O)OCC(C)C	inactive
O=C(OCC1CCC2OC2C1)C1CCC2OC2C1 (stereo unspecified)	inactive
CNC(=S)N(C)C	inactive
Brc1ccc(Br)c(Br)c1	inactive
COc1ccccc1OCC(O)CO (stereo unspecified)	inactive
NC(=S)NNC(N)=S	inactive
CC(=O)OCCOC(C)=O	inactive
c1ccc2c(c1)Cc1ccccc1-2	inactive
CCO[Si](CCC#N)(OCC)OCC	inactive
CC(C)OC(=O)COc1ccc(Cl)cc1Cl	inactive
C=CC(=O)OCCC(=O)O	inactive
CNC(=O)Oc1ccc2c(c1)[C@]1(C)CCN(C)[C@@H]1N2C	inactive
CCCCCCCCCCCC(=O)OC	inactive
CC(=O)OC1CC(C)OC(C)O1 (stereo unspecified)	inactive
CCOCC(=O)O	inactive
C=CCCCCCCCCC(=O)O	inactive

test system: not listed separately; experiment: qHTS assay to identify small molecule agonists of the AP-1 signaling pathway - cell viability counter screen (AID 1159525; calls by dose curve; also: nearly all actives have a fitted effect of over 55% in size); details: ME-180 (cervical carcinoma) AP-1-bla cells viability, ATP luminescence, 5 h; series mostly up to 76.8 µM
Summary of the method: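 Same-well cytotoxicity counter screen of the Tox21 10K library in ME-180 cells. The readout is ATP-dependent luminescence after 5 h compound treatment. Data are normalised to DMSO and tetra n-octyl ammonium bromide controls.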

SMILES	outcome
C=CC[N+](C)(C)CC=C	inactive
CC1(C)NC(=O)NC1=O	inactive
CN(C)c1ccc(O)c2c1C[C@H]1C[C@H]3[C@H](N(C)C)C(=O)C(C(N)=O)=C(O)[C@@]3(O)C(=O)C1=C2O	inactive
O=C(O)/C=C/C(=O)O	inactive
C=C(C)CNCC	inactive
C=C(C)[C@H]1CC=C(C)C(=O)C1	inactive
O=[N+]([O-])c1ccc2nc[nH]c2c1	inactive
O=C(O)c1cc2ccccc2cc1O	inactive
C[C@]12CCC(=O)C=C1CC[C@@H]1[C@@H]2[C@@H](O)C[C@@]2(C)[C@H]1CC[C@]2(O)C(=O)CO	inactive
CCNc1cccc(C)c1	inactive
CC(CCl)OP(=O)(OC(C)CCl)OC(C)CCl (stereo unspecified)	inactive
O=C(O)c1ccc(S(=O)(=O)N(Cl)Cl)cc1	inactive
O=C(O)CCCCCCCCC(=O)O	inactive
CC(C)(C)c1cc(Cc2cc(C(C)(C)C)c(O)c(C(C)(C)C)c2)cc(C(C)(C)C)c1O	inactive
CCCCCCCO	inactive
C[C@]12CC[C@@H]3c4ccc(O)cc4CC[C@H]3[C@@H]1C[C@@H](O)[C@@H]2O	inactive
CCNC(=S)NCC	inactive
OCc1ccccc1	inactive
COc1ccc(CCC(C)=O)cc1	inactive

SMILES	outcome
Clc1ccccn1	inactive
C[Si]1(C)O[Si](C)(C)O[Si](C)(C)O[Si](C)(C)O1	inactive
C=C(C)C(=O)OCC(C)C	inactive
O=C(OCC1CCC2OC2C1)C1CCC2OC2C1 (stereo unspecified)	inactive
CNC(=S)N(C)C	inactive
Brc1ccc(Br)c(Br)c1	inactive
COc1ccccc1OCC(O)CO (stereo unspecified)	inactive
NC(=S)NNC(N)=S	inactive
CC(=O)OCCOC(C)=O	inactive
c1ccc2c(c1)Cc1ccccc1-2	inactive
CCO[Si](CCC#N)(OCC)OCC	inactive
CC(C)OC(=O)COc1ccc(Cl)cc1Cl	inactive
C=CC(=O)OCCC(=O)O	inactive
CNC(=O)Oc1ccc2c(c1)[C@]1(C)CCN(C)[C@@H]1N2C	inactive
CCCCCCCCCCCC(=O)OC	inactive
CC(=O)OC1CC(C)OC(C)O1 (stereo unspecified)	inactive
CCOCC(=O)O	inactive
C=CCCCCCCCCC(=O)O	inactive
